Drawing on PubChem BioAssay AID1825 (The Scripps Research Institute Molecular Screening Center, 2009), this text covers inhibition for 100 compounds.

Screen size: about 290,000 compounds; about 2,300 (0.79%) were called active. Shown is part of a subset that was picked to be rich in actives. Values without a mark were called inactive. No stated cut-off is given here; in the data, active means inhibition above about 22%; inactive means the rest.

This assay in a line: cytotoxicity in IEC-6 intestinal epithelial cells, primary screen, cytotoxicity control for KLF5 inhibitor project, cell-based, luminescence (AID 1825).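 Further: 0% = plate median of test compound wells and 100% = cytotoxic reference compound wells.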 The settings on record: IEC-6 cytotoxicity, luminescence viability; at 5 µM; stronger effect = higher value.
In the case of `O=C1C(=O)N(CCCN2CCOCC2)C(c2ccc([N+](=O)[O-])cc2)/C1=C(\O)c1ccc2c(c1)OCCO2` (stereo not given), the inhibition is -1.8%.
Take `CSc1ncccc1C(=O)Nc1ccc(C)cn1`: the inhibition is 4.3%.
Turning to `Cc1ccc(S(=O)(=O)N2CCN(C)CC2)cc1`, the inhibition was -1.1%.
In the case of `COc1cc2c(cc1OC)C(c1ccncc1)CC(=O)N2` (stereo not given) it was 1%.
In the case of `C=CCC1(CC=C)CCCN1C(=O)c1cc(COc2ccc(-n3cncn3)cc2)on1` it was 22.6% (active); in that of `Clc1ccc(N/N=C/c2cccs2)nn1`, -1.4%.
In the case of `CCCCN(CCCC)CCCNC(=O)CN1C(=O)COc2ccc(S(=O)(=O)N3CCC(C)CC3)cc21` it was 7.2%; in that of `O=C(NC1(C(F)(F)F)NC(=O)N(C2CCCCC2)C1=O)c1ccco1` (stereo not given), 3.5%; in that of `CN(CC(=O)O)S(=O)(=O)c1ccc2oc3ccccc3c2c1`, -1.3%.
On to `CCN(CC)c1ccc(NC(=O)c2ccc(Cl)nc2)cc1`, for which the inhibition is 55.7% (active).
In the case of `COCCNC(=O)C(c1ccc(C)cc1)N(C(=O)CCC(=O)Nc1ccccn1)c1cccc(C)c1` (stereo not given) it was 7%.
In the case of `COc1ccc(Nc2nnc(C)c3ccccc23)cc1` it was -4%; in that of `Cc1cc(C)nc(SCC(=O)c2ccc(Cl)cc2)n1`, -2.2%; in that of `Cc1cccc(C(=O)Nc2ccc(C(=O)N/N=C/c3cccc(C)n3)cc2)c1`, 1.5%.
In the case of `Cc1nc2ccccc2c(=O)n1Cc1ccc([N+](=O)[O-])cc1` it was -1.7%; in that of `COc1cccc2sc(N(CCCN(C)C)C(=O)CCS(=O)(=O)c3ccccc3)nc12`, 50% (active).
With `CCOc1ccccc1NC(=O)Cc1cccs1`, the inhibition was -0.9%.
In the case of `CCCOC(=O)c1[nH]c2c(c1C)C(=O)CC(c1cccs1)C2` (stereo not given) it was 81.1% (active); in that of `O=C(N/N=C\c1cc2c(cc1Cl)OCO2)c1ccc(Br)s1`, 0.3%; in that of `CSc1ccccc1OCc1cc(C(=O)N2C[C@H]3CC[C@H]2C3)no1`, 1.9%.
In the case of `CCC(CC)C(=O)Nc1c2c(nn1-c1ccc(C)cc1)CS(=O)(=O)C2` it was -3%; in that of `COc1ccc(CN2CCC(n3nccc3NC(=O)CCCc3ccccc3)CC2)cc1C`, 2.8%.
In the case of `C=CCOC(=O)C1=C(C)NC(SCC(=O)OCC)=C(C#N)C1c1ccc(C)cc1` (stereo not given) it was 0.1%; in that of `COCCN1C(=O)C(=O)/C(=C(/O)c2ccc(S(=O)(=O)N3CCOCC3)cc2)C1c1ccc(OC)c(OC)c1` (stereo not given), 5.3%.
As to `COC(=O)c1sccc1NS(=O)(=O)c1ccc(F)cc1F`, the inhibition was 1%.
Turning to `CC(C)=CCN1CCN(Cc2cc3ccccc3[nH]2)CC1CCO` (stereo not given), the inhibition was 1.5%.
Take `CSc1nc(N(C)NC(=O)c2cccc(C)c2)c2ccccc2n1`: the inhibition is 94.6% (active).
In the case of `O=C(c1ccc(S(=O)(=O)N2CCCC2)cc1)N1CCN(c2ccccc2F)CC1` it was 2.3%; in that of `CC(C)C(=O)Nc1c2c(nn1-c1ccccc1)CSC2`, -4.2%.
`O=c1cc(-c2ccccc2)[nH]c2cc(F)ccc12`: the inhibition was 80.7% (active).
With `CCOC(=O)C1=C(c2ccc(OC)cc2)C(=O)c2ccccc2C1=O`, the inhibition is -1.7%.
In the case of `Cc1cc(C)c(S(=O)(=O)c2cc(F)ccc2C)c(=O)[nH]1` it was -1.4%.
In the case of `CCOc1ccccc1N1CCN(C(=O)c2ccc3[nH]c(C)c(C)c3c2)CC1` it was 36.2% (active); in that of `Cc1ccc(Nc2c3c(nc4ccccc24)CCC3)cc1`, 7.5%; in that of `COc1ccc2[nH]cc(/C=C(/C#N)S(=O)(=O)c3ccccc3)c2c1`, -0.2%.
In the case of `Cc1cc(C)nc(S/C=C/C(=O)c2ccccc2)n1` it was 31.5% (active); in that of `COCCn1c(SCC(=O)Nc2nc(C)cs2)nnc1C(C)C`, 1.6%.
Turning to `COc1ccccc1Oc1ccc(N2CC(C(=O)OCC(=O)c3ccc(F)cc3)CC2=O)cc1` (stereo not given), the inhibition was -7.2%.
In the case of `Cc1cc(Cl)ccc1C(=O)C1CCCN(C(=O)c2nonc2C)C1` (stereo not given) it was -1.1%; in that of `CC1(C)C(C=C(Cl)Cl)C1C(=O)N(Cc1ccc(Cl)cc1)C1CCS(=O)(=O)C1` (stereo not given), -12.5%; in that of `CCOc1c(Nc2cccc(Cl)c2)c(=O)c1=O`, 23.4% (active).
As to `O=C(N/N=C/c1coc2ccccc2c1=O)c1cc2ccccc2o1`, the inhibition is 4.7%.
In the case of `O=c1c2c(-c3ccccc3)ccnc2[nH]n1-c1ccccc1` it was -0.7%.
As for `Cc1ccc(S(=O)(=O)N(C)C2(C)CCS(=O)(=O)C2)cc1` (stereo not given), the inhibition was -8.7%.
In the case of `Cc1cccc(/C=N/NC(=O)CNc2cccc3ccccc23)n1` it was 37.6% (active); in that of `NS(=O)(=O)c1cccc(NC(=O)CSc2nc3ccccc3n2-c2ccccc2)c1`, -1.5%; in that of `Cc1cnc(NC(=O)c2ccc(Cl)nc2)s1`, -6.8%.
As to `COc1ccccc1-c1nc(C#N)c(N2CCC(C(N)=O)CC2)o1`, the inhibition was 0.7%.
For the compound `CCc1nn(CCCC(=O)Nc2ccc(C)cc2C)c(=O)c2cc3occc3n12`, the inhibition was -4.9%.
In the case of `O=C(CN1CCN(Cc2ccccc2)CC1)Nc1ccc(F)c(F)c1` it was 6.7%.
In the case of `CCC1=Nc2cc(C(=O)NCCN3CCCC3)ccc2Sc2ccc(C)cc21` it was 2.7%; in that of `COc1ccccc1N1CCN(C(=O)c2ccc(Cl)c(S(=O)(=O)N3CCCC3)c2)CC1`, -2.9%.
In the case of `COc1ccc(NC(=O)c2cccc(NC(=O)c3ccco3)c2)c(OC)c1` it was 4.3%; in that of `Cc1cccc(-n2ncc(Cl)c(Cl)c2=O)c1`, 97.5% (active).
For the compound `COc1cc(C(=O)NN(CCC#N)C2=NS(=O)(=O)c3ccccc32)cc(OC)c1OC`, the inhibition is -4.2%.
In the case of `N#CCc1ccc(NC(=O)c2ccccc2C(=O)Nc2ccc(CC#N)cc2)cc1` it was -5.3%.
On to `COc1ccc(NC(=O)c2cc(-c3ccc(C)cc3)on2)cc1`, for which the inhibition is 2.3%.
In the case of `Cc1ccc(NC(=O)C(C)c2cccc(C(=O)c3ccccc3)c2)cc1` (stereo not given) it was 3.2%; in that of `CCCc1c(C(=O)N/N=C(\C)CCc2ccc(OC)cc2)nnn1-c1nonc1N`, 1.1%; in that of `Cc1cc(C(=O)NC2CCCc3c2cnn3-c2cccc(C)c2C)c(C)o1` (stereo not given), 4.8%.
Take `O=C(Nc1nnc(S(=O)(=O)N2CCOCC2)s1)c1cccc(Br)c1`: the inhibition was 0.3%.
For `CCOC(=O)c1c(C)[nH]c2c1-c1ccccc1C(=O)C2=O`, the inhibition is 43.3% (active).
As to `COc1cc(/C=C(\C#N)c2nc3ccccc3[nH]2)ccc1O`, the inhibition was 2%.
In the case of `COc1ccc(C(=O)NN(C)c2nc(-c3ccccc3)cc(C)c2S(C)(=O)=O)cc1` it was 1%; in that of `O=C(NCCOc1cccnc1)c1ccc(OC2CCN(Cc3ccccn3)CC2)cc1`, 99.8% (active).
In the case of `Cc1ccc(-c2csc(NNC(=O)c3ccccc3)n2)cc1` it was -1.4%; in that of `CCOC(=O)c1cc(-c2nnc(-c3cc(OC)c(OC)c(OC)c3)o2)c(C)nc1C`, -3.1%; in that of `CCOC(=O)c1ccc(NC(=O)c2cccnc2)cc1`, -6.9%.
With `Cc1nc(Nc2ccc3c(c2)OCCO3)c2nnn(Cc3ccccc3Cl)c2n1`, the inhibition was 22.2% (active).
In the case of `Cc1cccc(C(=O)NCCCN(C)CCCNC(=O)c2cccc(C)c2)c1` it was -0.9%; in that of `CC(C)c1cc(C(=O)N/N=C/C(Br)=C/c2ccccc2)n[nH]1`, 37.9% (active).
In the case of `COc1cc(OC)nc(S(C)(=O)=O)n1` it was 6.6%; in that of `COc1ccccc1/C=C1\SC(=O)N(CCC(=O)N(C)C2CCS(=O)(=O)C2)C1=O` (stereo not given), -0.8%; in that of `Cc1ccc(-n2ncc3c2CCCC3NC(=O)c2cnccn2)cc1C` (stereo not given), 3.7%.
In the case of `CC(NC(=O)COc1cccnc1[N+](=O)[O-])c1ccc(Cl)cc1Cl` (stereo not given) it was -1.6%; in that of `CN1CCC(CN)(N2CCN(c3ccccc3)CC2)CC1`, -4.9%.
For the compound `CC1CCCCN1S(=O)(=O)c1ccc(C(=O)Nc2nnc(-c3cccs3)o2)cc1` (stereo not given), the inhibition is 29.2% (active).
In the case of `Cc1cccc(NC(=O)c2sc(-c3ccccc3)nc2-c2ccc([N+](=O)[O-])cc2)c1` it was -10%; in that of `O=C(Cc1cccs1)Nc1ccc([N+](=O)[O-])cc1`, -0.5%; in that of `COc1ccccc1Oc1ccc(N/C=C2/CCCC2=O)cc1`, -8.7%.
In the case of `NS(=O)(=O)c1ccccc1NC(=O)c1c(O)c2ccccc2[nH]c1=O` it was -0.5%.
As to `Cc1ccc(NC(=O)Cn2nnc(C(=O)NCc3ccco3)c2N)c(C)c1`, the inhibition is -1.1%.
Regarding `CCCC(=O)Nc1nc2ccc(NC(=O)c3c(F)c(F)c(OC)c(F)c3F)cc2s1`, the inhibition was 76.8% (active).
In the case of `COc1ccc(C)cc1Nc1nc(C)nc2c1oc1ccccc12` it was 34.1% (active); in that of `O=S(=O)(c1ccc(Br)cc1)n1ccc2ccccc21`, 3.2%.
In the case of `COc1ccc(Oc2cn[nH]c2-c2ccc(OC)cc2O)cc1` it was 0%; in that of `CC(C)=C(NC(=O)c1ccccc1)C(=O)N/N=C(\C)c1ccccc1O`, 4%.
For `CC(=O)N(c1ccc2oc(=O)sc2c1)S(=O)(=O)c1ccc(C)cc1`, the inhibition was -2.8%.
In the case of `COc1ccccc1NC(=O)CN(c1ccccc1OC)S(=O)(=O)c1ccccc1` it was -4.1%; in that of `CCc1cccc(NC(=O)C2CCCN(S(=O)(=O)c3ccc4[nH]c(=O)ccc4c3)C2)c1` (stereo not given), -2.8%; in that of `COc1ccc(Nc2cc(C)nc(-n3nc(C)cc3C)n2)cc1`, 84.8% (active).
In the case of `CCSc1nnc(NC(=O)c2ccc(C)cc2)s1` it was 2.1%; in that of `COc1ccccc1-c1nnc(SCC(=O)Nc2ccccc2)o1`, -0.6%; in that of `COc1ccc(CCNS(=O)(=O)c2cn(C)nc2C)cc1`, 3%.
In the case of `CC(C)(C)Nc1nc(-c2ccccn2)nc2ccccc12` it was 91.3% (active); in that of `Cc1cc(C)n(-c2nc(C(F)(F)F)nc3ccccc23)n1`, 5.6%; in that of `Cc1cc(Oc2ccc(Cl)cc2)nc(SCC(=O)c2ccccc2)n1`, 1.9%.
On to `Cc1ccc(/C=N/NC(=O)COc2ccccc2-c2ccccc2)cc1`, for which the inhibition was 85.6% (active).
In the case of `COc1ccccc1N1CCN(S(=O)(=O)c2ccc3c(c2)NC(=O)CS3)CC1` it was 2.9%; in that of `CCOC(=O)[C@@H]1[C@H]2COc3ccc(Br)cc3[C@H]2N2C(=O)N(c3ccc(Cl)cc3)C(=O)[C@@]12C`, -0.1%.

One may read the inhibition as the relative decrease from the control value, in per cent.
